40 compounds from PubChem BioAssay (NCI) can be followed below.

The panel holds about 83,000 compounds, 20% with a hit somewhere; the sample as a whole holds those more often.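 Percent growth is the endpoint: 0 to 100 indicates growth inhibition (40 means 60% inhibition), 0 means no net growth, and negative values indicate cell death.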 Values without a mark were called inactive. Calls of active or inactive are those of the source. The calls were made as follows: active = growth percent below 10; inactive = the rest.

This test concerns A498 renal. In words: NCI-60 one-dose screen, 48 h (100 = growth as untreated, 0 = no growth, -100 = all killed). To be noted: 10 µM unless noted.
With `Cn1cc(-c2csc(-c3ccc(Cl)cc3)n2)c2cccnc21`, the growth is -79.9% [100 µM] (active). In the case of `COc1cc(-c2nc(SCCC(C)C)nc(Nc3ccccc3Cl)c2C#N)cc(OC)c1OC`, the growth was 85.3%. With `CCn1c(=S)[nH]c2c(=O)n(C)c(=O)n(C)c21`, the growth was 113%. On to `c1ccc(CNc2c3ccccc3nc3ccccc23)cc1`, for which the growth was 16.6%. As for `COCCn1c(-c2csc(-c3cn(C)c4ccc(OC)cc34)n2)cc2cccnc21`, the growth is 60.8%. Under `CCOC(=O)CSc1ncnc2c1c(-c1ccccc1)c(-c1ccccc1)n2-c1ccc(C)cc1` stands 75.2%. `COc1cc2oc(-c3cccc(NC(=O)c4cccc(Br)c4)c3)cc(=O)c2c(OC)c1OC`: the growth is 46.6%. Under `Cc1ccc(Cl)cc1Nc1nc(C(F)(F)F)ccc1C(=O)N/N=C/c1cccnc1` stands 34%. To `Cn1c(=O)c2c(nc(NC3=NS(=O)(=O)c4ccccc43)n2CC(=O)N2CCc3ccccc32)n(C)c1=O` belongs 58.9%; to `Cc1cccc(Cl)c1NC(=O)c1ccc2nc(NC(=O)NCCN(C)C)sc2c1`, 90.7%. As to `CCOC(=O)c1c(C)nc2c(c1N)CC(=O)N2Cc1cc(F)cc(Cl)c1`, the growth was 76.7%.

Take `COC(C(=O)[C@@H](O)[C@@H](C)O)[C@@H]1Cc2cc3cc(O[C@H]4C[C@@H](O[C@H]5C[C@@H](O)[C@H](O)C(C)O5)[C@H](O)C(C)O4)cc(O)c3c(O)c2C(=O)[C@H]1O[C@H]1C[C@@H](O[C@H]2C[C@@H](O[C@H]3C[C@@H](OC)[C@H](O)C(C)O3)[C@@H](O)C(C)O2)[C@H](O)C(C)O1` (stereo not given in full): the growth was -5.04% (active). Take `CN([O-])c1nc(N(C)[O-])nc(N2CCOCC2)n1.CN([O-])c1nc(N(C)[OH2+])nc(N2CCOCC2)n1.[Fe+3]`: the growth was 109% [100 µM]. On to `CCOP(=O)(OCC)c1nc(-c2ccccc2)oc1NCc1cccnc1`, for which the growth is 102%. As to `CCn1c(SCC(=O)c2ccc(Br)cc2)nnc1-c1ccncc1`, the growth is 91.1%. As to `CCCCNc1ccc(C#N)c(OCCN(CC)CC)c1`, the growth was 117%.

`N#Cc1c(-c2ccc(Cl)cc2)nc(NN=Cc2cccc(O)c2)nc1N1CCOCC1`: the growth was 75.1%. For `CS(=O)(=O)Nc1cc(-c2ccc3ncnc(Nc4c(Cl)ccc5c4OCO5)c3c2)cnc1Cl`, the growth is -65.3% (active). To `Fc1cccc(CNc2c3ccccc3nc3ccccc23)c1F` belongs -0.792% (active); to `COC(=O)CNC(=O)[C@H](Cc1ccccc1)NCc1ccncc1`, 88.3%. For `O=C(NCCCN1CCOCC1)c1cccc(N2C(=O)/C(=C/c3ccc(F)cc3)SC2=S)c1`, the growth was 51.6%.

As for `O=[N+]([O-])/C(=C/C=C/c1ccccc1)c1ccccc1`, the growth is 50.4%. For `Cn1cc(-c2csc(-c3c[nH]c4ccc(Br)cc34)n2)c2cnccc21`, the growth was -97.3% (active). Regarding `C=C(C)[C@@H]1CC[C@]2(C(=O)N3CCN(C)CC3)CC[C@]3(C)[C@H](CC[C@@H]4[C@@]5(C)CC(=C/c6ccncc6)/C(=N/O)C(C)(C)[C@@H]5CC[C@]43C)[C@@H]12`, the growth was 96.8%. In the case of `COc1cc(N2C(=O)[C@H](O)C2c2ccc(SC)cc2)cc(OC)c1OC` (stereo not given in full), the growth is -1.79% (active). As to `CCCCC(=O)c1ccco1`, the growth was 74.6%. Turning to `C=C(C)[C@@H]1CC[C@]2(C)[C@H](CC=C3[C@@H]4[C@H](C)[C@@H](C)CC[C@]4(CO)CC[C@]32C)[C@@]1(C)CCCN`, the growth was 72.5%. To `COc1ccc2[nH]cc(-c3nc(-c4c[nH]c5ccncc45)cs3)c2c1` belongs 81.5%; to `Oc1ccc(CN2CCC(N3CCCCC3)CC2)c2cccnc12`, 71.3%. To `CC(C)(C)c1cc(-c2nc3ccc(N4CCN(S(C)(=O)=O)CC4)cc3[nH]2)cc(C(C)(C)C)c1O` belongs 99.4%. In the case of `COc1ccc2c(c1)c(-c1noc(C(=O)c3cn(C)c4ccc(Br)cc34)n1)cn2C`, the growth is 121%.

In the case of `C[C@H](NC(=O)[C@@H](C)N)[C@H](Oc1ccc2c(cnn2-c2ccc(F)cc2)c1)c1ccc2c(c1)OCCO2`, the growth was 91.2%. With `C=C(C)[C@@H]1CC[C@]2(C(=O)O)CC[C@]3(C)[C@H](CC[C@@H]4[C@@]5(C)C[C@@H](Cc6cn(CCO[C@@H]7O[C@H](COC(C)=O)[C@H](OC(C)=O)[C@H](OC(C)=O)[C@H]7OC(C)=O)nn6)[C@H](O)C(C)(C)[C@@H]5CC[C@]43C)[C@@H]12`, the growth is 70.3%. For `CCN(CC)CCOc1ccc(-c2c(-c3ccccc3)c(=O)oc3ccccc23)cc1`, the growth is 72%. As to `COc1ccc2c(O)c(/C=C3\N=Nc4ccccc43)oc2c1C[C@@H]1CCNC[C@H]1F`, the growth is 57.9%. With `COc1cc(OC)cc(C2=C3CC[C@@H]4[C@H](CC[C@]5(C)C(=O)CC[C@@H]45)C3=CC3C(O)c4cccnc4N4C(=O)COC234)c1` (stereo not given in full), the growth was 91.6%.

In the case of `CC(=O)N1N=C(c2ccc(Nc3nc(Nc4ccc(Cl)cc4)nc(Nc4ccc(Cl)cc4)n3)cc2)CC1c1ccco1` (stereo not given), the growth is 107%.

Take `CCS/C(Nc1ccccc1)=C(\C#N)C(=O)N/N=C/c1ccc(Cl)cc1Cl`: the growth was -2.1% (active).

With `CCOC(=O)C(=Cc1cccc(Cl)c1)C(=O)OCC`, the growth was 112%.

Take `CN[C@]12CC3(C=CC(=O)C=C3)O[C@@]1(Cc1ccc(OC)cc1)N(C)C(=O)N2`: the growth is 97%.
